MARV entry inh – inhibitors of Marburg virus binding or cell entry | Potency, µM (titrated, usually from 37.8 µM), inactives show at the top dose activity change, negative = inhibition, hits mostly inhibitors | 1.8% of 300,000 active | Marburg virus pseudotyped entry inhibition, cell reporter; calls by dose curve; tested in HEK293 cells; also: potency is read from the fitted curve at half-maximal effect
HCMV inh – inhibitors of human cytomegalovirus | HFF cells, HCMV-luciferase reporter, 72 h; stronger effect = lower value | activity change, negative = inhibition, % at 57.5 µM | 4.5% of 410,000 active; in the data active = activity change below about -60%; inconclusive = no clear call, values can overlap the other calls; inactive = above about -39%
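Two-dose cell screen: HFF monolayers treated with compounds and infected with luciferase-expressing HCMV at 1 PFU/cell, 72 h at 37C, then lysed for luciferase measurement.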
Lassa entry inh – inhibitors of Lassa virus binding or cell entry. 1.2% of 300,000 active. Potency, µM (top dose mostly 37.9 µM), for the others: at the highest dose activity change, negative = inhibition, hits mostly inhibitors. Lassa virus pseudotype entry inhibition, cell reporter; calls by dose curve; tested in HEK293 cells; also: potency is read from the fitted curve at half-maximal effect; nearly all actives have a fitted effect of over 50% in size
Vaccinia Venus – inhibitors of vaccinia virus (Venus reporter); Vaccinia virus Venus reporter expression, fluorescence; Potency, µM (doses to about 36.5 µM), without a hit: at the top dose activity change, negative = inhibition, hits mostly inhibitors; 0.46% of 330,000 active; AID 720580; calls by dose curve; tested in A549 cells; also: potency is read from the fitted curve at half-maximal effect; nearly all actives have a fitted effect of over 30% in size
FMDV inh – foot and mouth disease virus antiviral activity; FMDV antiviral cell-based qHTS; Potency, µM (highest dose often 57.9 µM), for inactives: at the highest dose activity change, negative = inhibition, usual class: inhibitors; 1.2% of 410,000 active; calls by dose curve; tested in HEK293T cells; also: read-out not given here; potency is read from the fitted curve at half-maximal effect; nearly all actives have a fitted effect of over 45% in size
Vaccinia mCherry – inhibitors of vaccinia virus infection (mCherry reporter signal); Vaccinia virus mCherry reporter infection, fluorescence; Potency, µM (doses to about 36.5 µM), for the others: at the highest dose activity change, negative = inhibition, usual class: inhibitors; 0.63% of 310,000 active; AID 720579; calls by dose curve; tested in A549 cells; also: potency is read from the fitted curve at half-maximal effect; nearly all actives have a fitted effect of over 35% in size
* hit, by the source's call; i = inactive; ? = inconclusive; . = not tested or not shown; [ ] = remark or other dose. Compounds with a hit are over-represented: about 6.5% of the library has one in this group of screens. % is scaled to controls: 0 for no effect and ±100 for the full control effect.

SMILES | MARV entry inh | HCMV inh | Lassa entry inh | Vaccinia Venus | FMDV inh | Vaccinia mCherry
COc1ccc(N2CC(NC(=O)c3cccs3)CC2=O)cc1OC (stereo not given) | . | 9.5 | 12.0%[46.1 µM] | -8.4% | -4.2% | -4.7%
Cc1ccc(N/C(N)=N/c2nc(C)cc(C)n2)cc1 | -34.9% | -4.0 | 12.3% | -20.9% | 0.0% | -2.1%
CCOC(=O)/C=c1\s/c(=C\c2c(OCC)ccc3ccccc23)c(=O)n1CC(=O)NCC1CCCO1 (stereo not given) | ? | 26.0 | ? | ? | -23.1% | -18.7%
CCc1nc(Nc2ccc(N3CCN(C(C)=O)CC3)cc2)c2oc3ccccc3c2n1 | ? | -5.2 | ? | -24.0% | ? | -29.4%
CCCn1c(C)cc(C(=O)CN2C(=O)c3ccccc3C2=O)c1C | . | 30.7 | . | -2.0% | 23.5% | -17.1%
O=c1c(-c2ccc(F)cc2)nc2cnc(N3CCNCC3)nc2n1Cc1ccc(F)cc1 | . | . | . | . | -13.0% | .
ICC[n+]1csc2ccccc21 | . | . | . | 15.4% | . | 11.2%
O=C(CSCc1ccccc1)N/N=C/c1cc2c(cc1Br)OCO2 | ? | -72.9* | ? | -16.2% | -7.3% | -21.0%
C[C@H](NC(=O)N1CCn2c1nc1ccccc12)C(=O)NC1CC1 | . | 0.0 | . | . | -11.6% | .
CCN(CC(=O)Nc1ccccc1OC)C(=O)c1ccc(NS(=O)(=O)c2ccc(C(C)=O)cc2)cc1 | 4.1%[46.1 µM] | 29.4 | 0.1% | -6.4% | 158µM* | -8.4%
COc1ccc(-c2noc(CCC(=O)Nc3cccc(C)c3)n2)cc1 | 15.5% | 0.3 | -28.7% | -10.9% | -28.1% | -16.6%
CC(NC(=O)Nc1cccc([N+](=O)[O-])c1)(C(F)(F)F)C(F)(F)F | ? | -93.3* | ? | ? | ? | ?
CCN(CC)C(=O)Cn1cc(/C=C2\C(=O)NC(=O)N(c3ccccc3F)C2=O)c2ccccc21 | ? | 194.9 | ? | -14.7% | 25.1µM* | -2.9%
NCCCN(Cc1ccc(Cl)c(Cl)c1)c1ccc(Br)cn1 | . | . | . | ? | . | -3.5%
CCN(CC)CCn1c2ccccc2c2nc3ccc([N+](=O)[O-])cc3cc21 | ? | -98.3* | ? | -9.5% | 7.5% | -20.7%
O=C(Nc1cccc([N+](=O)[O-])c1)N1CCN(c2ccccc2)CC1 | -7.5%[46.1 µM] | -63.8* | -12.9%[46.1 µM] | -10.3% | -14.0% | -22.2%
COCCNC(=O)C1(C)CCCN(C(=O)c2c(F)ccc(C)c2F)C1 (stereo not given) | . | -63.6* | . | -8.0% | -16.3% | i
CCOC(=O)c1c(NC(=O)COc2cccc3c2CCN(CC)C3=O)sc2c1CCC2 | ? | -80.0* | -13.9% | 2.5% | -16.1% | 0.1%
Cc1ccc(C)c(NC(=O)c2cc(-c3ccccc3)nn2-c2ccccc2)c1 | 11.2µM* | ? | ? | -19.2% | ? | -27.3%
CCOC(=O)c1c(NC(=O)c2cc(=O)c3c(C)cc(C)cc3o2)sc2c1CCC2 | ? | -0.8 | 1.7%[46.1 µM] | -5.2% | -3.8% | 7.6%
CCOC(=O)CCCNC(=O)N[C@H]1CC[C@@]23CCCN2C(=O)CCC[C@H]3C1Cc1ccccc1 (stereo not given in full) | . | -5.2 | . | . | . | .
O=[N+]([O-])c1ccc(N2CCN(c3cccc(Cl)c3)CC2)cn1 | 8.91µM* | ? | ? | -19.8% | -22.4% | ?
CC1CCCCN1C(=O)Cn1c(SCC(=O)N(C)c2ccccc2)nc2ccccc21 (stereo not given) | . | -23.7 | -18.5%[46.1 µM] | 7.2% | 3.0% | -11.2%
O=C(NCc1nnc(SCc2ccc(F)cc2)n1-c1ccc(F)cc1)C12CC3CC(CC(C3)C1)C2 | 8.91µM* | 16.8 | ? | ? | -23.7% | ?
COc1cccc(C(C2=C(O)CC(C)(C)CC2=O)C2C(=O)CC(C)(C)CC2=O)c1 (stereo not given) | 22.5% | -65.3* | ? | -12.6% | -13.3% | -13.5%
SMILES | MARV entry inh | HCMV inh | Lassa entry inh | Vaccinia Venus | FMDV inh | Vaccinia mCherry
Cc1cc(C)nc(SCc2ccc(C(=O)N/N=C/c3cccc(O)c3O)cc2)n1 | 7.31µM* | -98.8* | ? | ? | 23.5% | 8.91µM*
Cc1ccc(C)c(N2CCN(S(=O)(=O)c3cc(C(=O)Nc4ccc(Oc5ccccc5)cc4)ccc3F)CC2)c1 | . | -65.1* | 12.2%[46.1 µM] | -31.6% | -25.2% | ?
CCOC(=O)[C@]12C[C@@H]3CCN(C(=O)N(C(C)=O)[C@@H]1c1ccccc1)[C@@H]32 | -9.4%[14.2 µM] | . | . | . | . | .
CC(=O)c1ccc(N2CCN(C(=O)/C=C/c3ccc(S(=O)(=O)NCc4ccco4)cc3)CC2)cc1 | ? | -66.2* | ? | -13.9% | ? | -9.0%
COc1cc2c(cc1OC)C(c1oc(-c3ccc(-c4cc(Cl)ccc4Cl)o3)cc1C)=NCC2 | . | . | . | -14.2% | . | -14.2%
COc1ccc(-c2nc(C)sc2CC(=O)O)cc1 | ? | -82.5* | -1.3% | -17.5% | -15.9% | -20.8%
O=C(CNC(=O)c1ccccc1Cl)N/N=C/c1ccc([N+](=O)[O-])s1 | ? | -92.8* | ? | ? | -10.3% | ?
C=CCOc1ccc(CN(C)C(=O)CNC(=O)c2ccc(-c3ccccc3)cc2)cc1 | ? | -80.7* | ? | -29.7% | 12.6µM* | i
O=C(/C=C/Nc1ccc(Nc2ccccc2)cc1)c1cccs1 | 8.3%[46.1 µM] | -34.0 | ? | -9.0% | 25.4% | ?
COc1ccc2nc(N=NC3=C(O)CC(C)(C)CC3=O)sc2c1 | 13µM* | -94.6* | 14.6µM* | -7.1% | 11.9% | ?
COc1ccc(NC(=O)C(C)n2nc(-c3ccc(C)c(C)c3)ccc2=O)cc1OC (stereo not given) | -0.6%[46.1 µM] | 10.3 | 1.3%[46.1 µM] | -7.9% | 0.0% | -15.0%
NS(=O)(=O)c1ccc(CCNCc2ccccc2OCc2ccc(Cl)cc2)cc1 | ? | -16.5 | ? | -13.9% | -24.9% | -12.4%
COc1ccc(C(=O)/C=C/Sc2nc3ccccc3o2)cc1 | ? | -105.1* | -1.7%[46.1 µM] | -11.7% | ? | i
COC(=O)[C@@H]1C[C@H](NC(=O)c2cc(C(F)(F)F)ccc2Cl)CN1Cc1cccc(O)c1 | . | . | . | 7.5% | -11.4% | -5.9%
Cc1cc(C)cc(C(=O)Nc2cccc(-c3nc4ncccc4o3)c2C)c1 | ? | -6.4 | -0.2%[46.1 µM] | -8.1% | -11.9% | -14.9%
O=C(c1ccc(S(=O)(=O)c2cccc(Cl)c2)c([N+](=O)[O-])c1)N1CCN(Cc2ccccc2)CC1 | ? | -36.0 | ? | -16.1% | 11.2µM* | -3.2%
CCNc1ncc2nc(-c3cc(F)cc(F)c3)c(=O)n(C3CC3)c2n1 | . | . | . | . | -9.0% | .
COc1ccc(-c2cc(C(F)(F)F)nc(N3CCN(C)CC3)n2)cc1OC | 11.6µM* | 13.8 | -27.1% | -20.1% | ? | -11.5%
CCOc1ccccc1CNC(=O)C1CCN(c2nnc(C)c3c(C)n(-c4ccc(C)cc4)nc23)CC1 | . | -86.5* | -8.6%[46.1 µM] | 11.2µM* | ? | 11.2µM*
Cc1nnc(Nc2ccc3c(c2)OCO3)c2ccccc12 | 26.8% | -91.1* | -7.0% | 9.0% | 40.1% | -8.2%
C=CCOc1ccccc1CN1CCC(Oc2ccc(C(=O)N3CCCCC3)cc2)CC1 | 3.16µM* | -12.4 | -17.5% | -17.4% | -7.1% | ?
CC(C)CC1NC(=S)N(Cc2ccccc2)C1=O (stereo not given) | ? | -100.1* | -2.3% | . | 11.1% | .
